From PMC7862700, “An all-to-all approach to the identification of sequence-specific readers for epigenetic DNA modifications on cytosine”

Key:
Experiment in all cases: DAPPL (digital affinity profiling via proximity ligation, sequencing); 10 mM Tris-HCl pH 7.5, 50 mM NaCl, 1 mM DTT, 4% glycerol, room temperature, 30 min; GST-TFs on glutathione beads, 16-mer random dsDNA library, 0.1% formaldehyde crosslink after washing; high values mean tight binding
FLI1 = target: T1, FLI1 (Homo sapiens, UniProt Q01543 1-452); details: protein: recombinant; tags: N-terminal GST; dsDNA, one strand shown
T1 sequence: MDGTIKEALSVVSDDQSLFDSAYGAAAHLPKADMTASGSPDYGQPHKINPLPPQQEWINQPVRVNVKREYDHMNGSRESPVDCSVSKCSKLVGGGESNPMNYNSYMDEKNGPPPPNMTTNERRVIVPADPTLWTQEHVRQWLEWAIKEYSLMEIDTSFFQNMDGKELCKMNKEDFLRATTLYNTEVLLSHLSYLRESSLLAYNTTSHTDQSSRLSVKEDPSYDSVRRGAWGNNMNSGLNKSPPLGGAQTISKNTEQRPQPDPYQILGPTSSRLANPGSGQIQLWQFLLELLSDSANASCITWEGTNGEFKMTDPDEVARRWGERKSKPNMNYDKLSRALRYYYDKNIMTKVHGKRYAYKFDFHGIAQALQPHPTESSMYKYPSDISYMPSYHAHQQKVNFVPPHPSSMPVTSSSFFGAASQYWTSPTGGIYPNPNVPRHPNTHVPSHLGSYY
Procedure, shortened: (§1)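 Sequencing on an Illumina NextSeq500 followed washing, crosslinking with 0.1% formaldehyde, proximity ligation (BsaI/T4 ligase, 1 h, 37 °C) and PCR amplification of pools that had been incubated for 30 min at room temperature with 200 nmole of a random double-stranded 16-mer DNA library in Tris/NaCl/DTT/glycerol buffer. Each pool held DNA-barcoded human transcription factors, expressed in yeast as GST fusions and captured on glutathione beads, plus a tag-only sample. Binding signal is a hexamer's read frequency for a factor divided by its frequency in the tag-only sample.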

ELK1 = target: T2, ELK1 (Homo sapiens, UniProt P19419 1-428); details: protein: recombinant; tags: N-terminal GST; dsDNA, one strand shown
T2 sequence: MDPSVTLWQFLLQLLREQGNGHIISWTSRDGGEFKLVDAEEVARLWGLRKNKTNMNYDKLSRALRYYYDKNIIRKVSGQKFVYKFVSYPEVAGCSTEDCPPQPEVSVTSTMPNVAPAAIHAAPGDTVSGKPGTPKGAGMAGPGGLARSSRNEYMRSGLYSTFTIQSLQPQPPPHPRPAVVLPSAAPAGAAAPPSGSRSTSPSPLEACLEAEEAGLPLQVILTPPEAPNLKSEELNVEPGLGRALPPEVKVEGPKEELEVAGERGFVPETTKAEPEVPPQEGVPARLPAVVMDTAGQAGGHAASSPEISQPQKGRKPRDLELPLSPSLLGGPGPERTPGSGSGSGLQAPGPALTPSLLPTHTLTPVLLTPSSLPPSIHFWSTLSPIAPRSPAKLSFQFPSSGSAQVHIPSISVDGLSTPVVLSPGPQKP
Procedure, shortened: as §1

GABPA = target: T3, GABPA (Homo sapiens, UniProt Q06546 1-454); details: protein: recombinant; tags: N-terminal GST; dsDNA, one strand shown
T3 sequence: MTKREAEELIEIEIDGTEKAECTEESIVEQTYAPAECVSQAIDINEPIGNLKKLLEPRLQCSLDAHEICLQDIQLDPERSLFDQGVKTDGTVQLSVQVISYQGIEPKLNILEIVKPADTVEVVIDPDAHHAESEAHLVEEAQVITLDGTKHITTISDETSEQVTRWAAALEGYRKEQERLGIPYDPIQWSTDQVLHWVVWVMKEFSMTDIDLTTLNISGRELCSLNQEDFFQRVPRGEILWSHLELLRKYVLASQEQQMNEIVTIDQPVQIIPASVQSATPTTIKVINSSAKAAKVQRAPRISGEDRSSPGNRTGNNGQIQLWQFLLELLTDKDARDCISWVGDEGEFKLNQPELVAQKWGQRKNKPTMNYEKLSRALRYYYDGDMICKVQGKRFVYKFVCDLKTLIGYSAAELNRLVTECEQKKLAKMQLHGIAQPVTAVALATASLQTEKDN
Procedure, shortened: as §1

ERG = target: T4, ERG (Homo sapiens, UniProt P11308 1-479); details: protein: recombinant; tags: N-terminal GST; dsDNA, one strand shown
T4 sequence: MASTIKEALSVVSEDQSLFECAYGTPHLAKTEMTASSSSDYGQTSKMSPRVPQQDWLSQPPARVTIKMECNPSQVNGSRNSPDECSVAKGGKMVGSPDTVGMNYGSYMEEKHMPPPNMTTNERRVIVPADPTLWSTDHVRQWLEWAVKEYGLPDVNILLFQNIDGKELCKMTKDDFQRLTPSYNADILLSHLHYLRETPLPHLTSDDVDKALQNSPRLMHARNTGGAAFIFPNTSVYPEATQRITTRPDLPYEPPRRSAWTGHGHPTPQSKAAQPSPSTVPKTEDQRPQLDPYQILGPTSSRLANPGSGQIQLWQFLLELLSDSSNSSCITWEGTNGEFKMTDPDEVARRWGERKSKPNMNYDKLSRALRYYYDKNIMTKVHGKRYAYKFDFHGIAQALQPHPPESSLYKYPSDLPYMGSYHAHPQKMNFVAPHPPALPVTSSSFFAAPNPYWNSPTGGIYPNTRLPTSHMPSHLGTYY
Procedure, shortened: as §1

ELF1 = ELF1 (Homo sapiens, UniProt P32519 1-619); details: protein: recombinant; tags: N-terminal GST; dsDNA, one strand shown
Procedure, shortened: as §1

EHF = target: T5, EHF (Homo sapiens, UniProt Q9NZC4 1-300); details: protein: recombinant; tags: N-terminal GST; dsDNA, one strand shown
T5 sequence: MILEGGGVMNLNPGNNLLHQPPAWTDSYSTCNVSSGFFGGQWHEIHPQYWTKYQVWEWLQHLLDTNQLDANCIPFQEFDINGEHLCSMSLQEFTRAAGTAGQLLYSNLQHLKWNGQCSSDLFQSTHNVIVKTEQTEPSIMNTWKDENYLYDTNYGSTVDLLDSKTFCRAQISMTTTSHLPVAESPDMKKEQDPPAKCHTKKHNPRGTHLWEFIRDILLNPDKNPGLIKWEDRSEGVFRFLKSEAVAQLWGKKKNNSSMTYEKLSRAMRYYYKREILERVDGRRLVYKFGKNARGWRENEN
Procedure, shortened: as §1

SPI1 = SPI1 (Homo sapiens, UniProt P17947 1-270); details: protein: recombinant; tags: N-terminal GST; dsDNA, one strand shown
Procedure, shortened: as §1

SPIB = SPIB (Homo sapiens, UniProt Q01892 1-262); details: protein: recombinant; tags: N-terminal GST; dsDNA, one strand shown
Procedure, shortened: as §1

ELK3 = target: T6, ELK3 (Homo sapiens, UniProt P41970 1-407); details: protein: recombinant; tags: N-terminal GST; dsDNA, one strand shown
T6 sequence: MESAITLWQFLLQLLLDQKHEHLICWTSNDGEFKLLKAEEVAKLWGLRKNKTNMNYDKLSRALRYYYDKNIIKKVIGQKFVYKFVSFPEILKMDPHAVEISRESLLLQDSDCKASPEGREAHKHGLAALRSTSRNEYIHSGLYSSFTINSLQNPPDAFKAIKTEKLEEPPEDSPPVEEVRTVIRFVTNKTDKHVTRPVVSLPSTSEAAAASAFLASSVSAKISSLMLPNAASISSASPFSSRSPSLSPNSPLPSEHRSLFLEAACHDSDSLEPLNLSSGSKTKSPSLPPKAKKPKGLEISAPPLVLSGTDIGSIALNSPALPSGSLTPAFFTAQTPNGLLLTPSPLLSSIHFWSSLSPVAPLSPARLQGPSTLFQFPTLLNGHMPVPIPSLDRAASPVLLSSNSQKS
Procedure, shortened: as §1

FEV = target: T7, FEV (Homo sapiens, UniProt Q99581 1-238); details: protein: recombinant; tags: N-terminal GST; dsDNA, one strand shown
T7 sequence: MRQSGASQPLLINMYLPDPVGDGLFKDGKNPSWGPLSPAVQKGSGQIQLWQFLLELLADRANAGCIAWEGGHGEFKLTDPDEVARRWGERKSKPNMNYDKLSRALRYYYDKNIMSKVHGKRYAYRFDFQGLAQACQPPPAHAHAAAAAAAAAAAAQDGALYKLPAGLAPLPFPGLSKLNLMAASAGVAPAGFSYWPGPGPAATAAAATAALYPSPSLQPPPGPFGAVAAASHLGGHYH
Procedure, shortened: as §1

ETV5 = ETV5 (Homo sapiens, UniProt P41161 1-510); details: protein: recombinant; tags: N-terminal GST; dsDNA, one strand shown
Procedure, shortened: as §1

HSF1 = HSF1 (Homo sapiens, UniProt Q00613 1-529); details: protein: recombinant; tags: N-terminal GST; chain copies: 3; dsDNA, one strand shown
Procedure, shortened: as §1

SPIC = target: T8, SPIC (Homo sapiens, UniProt Q8N5J4 1-248); details: protein: recombinant; tags: N-terminal GST; dsDNA, one strand shown
T8 sequence: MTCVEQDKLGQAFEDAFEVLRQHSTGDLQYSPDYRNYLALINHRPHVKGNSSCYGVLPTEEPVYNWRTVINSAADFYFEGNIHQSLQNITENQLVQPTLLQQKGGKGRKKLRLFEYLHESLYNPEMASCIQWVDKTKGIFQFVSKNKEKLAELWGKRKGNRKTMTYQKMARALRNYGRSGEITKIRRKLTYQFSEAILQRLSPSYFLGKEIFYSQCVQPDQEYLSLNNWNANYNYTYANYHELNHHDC
Procedure, shortened: as §1

ELF4 = ELF4 (Homo sapiens, UniProt Q99607 1-663); details: protein: recombinant; tags: N-terminal GST; dsDNA, one strand shown
Procedure, shortened: as §1

ELK4 = target: T9, ELK4 (Homo sapiens, UniProt P28324-2 1-405); details: protein: recombinant; tags: N-terminal GST; dsDNA, one strand shown
T9 sequence: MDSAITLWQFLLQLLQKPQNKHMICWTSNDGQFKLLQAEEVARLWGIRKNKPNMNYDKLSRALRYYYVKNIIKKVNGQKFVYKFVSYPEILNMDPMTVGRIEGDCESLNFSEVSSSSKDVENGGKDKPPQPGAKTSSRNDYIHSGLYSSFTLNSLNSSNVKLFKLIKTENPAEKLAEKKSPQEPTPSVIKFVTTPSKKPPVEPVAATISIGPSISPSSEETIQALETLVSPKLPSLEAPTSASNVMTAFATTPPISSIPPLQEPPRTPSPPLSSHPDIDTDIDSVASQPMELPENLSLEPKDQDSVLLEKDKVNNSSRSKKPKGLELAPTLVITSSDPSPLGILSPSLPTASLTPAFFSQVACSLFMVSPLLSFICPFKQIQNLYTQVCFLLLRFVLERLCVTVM
Procedure, shortened: as §1

ETV2 = target: T10, ETV2 (Homo sapiens, UniProt O00321 1-342); details: protein: recombinant; tags: N-terminal GST; dsDNA, one strand shown
T10 sequence: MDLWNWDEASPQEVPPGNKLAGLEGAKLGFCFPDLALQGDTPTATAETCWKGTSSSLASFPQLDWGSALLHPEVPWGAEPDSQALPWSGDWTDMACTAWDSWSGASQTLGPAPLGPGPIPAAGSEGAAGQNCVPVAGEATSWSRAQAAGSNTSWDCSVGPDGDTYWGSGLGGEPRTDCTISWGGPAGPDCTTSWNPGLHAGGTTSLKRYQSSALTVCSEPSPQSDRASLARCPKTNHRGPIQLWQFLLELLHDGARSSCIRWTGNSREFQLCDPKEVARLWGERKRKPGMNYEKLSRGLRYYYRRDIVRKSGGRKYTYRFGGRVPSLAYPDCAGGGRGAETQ
Procedure, shortened: as §1

ELF3 = target: T11, ELF3 (Homo sapiens, UniProt P78545 1-371); details: protein: recombinant; tags: N-terminal GST; dsDNA, one strand shown
T11 sequence: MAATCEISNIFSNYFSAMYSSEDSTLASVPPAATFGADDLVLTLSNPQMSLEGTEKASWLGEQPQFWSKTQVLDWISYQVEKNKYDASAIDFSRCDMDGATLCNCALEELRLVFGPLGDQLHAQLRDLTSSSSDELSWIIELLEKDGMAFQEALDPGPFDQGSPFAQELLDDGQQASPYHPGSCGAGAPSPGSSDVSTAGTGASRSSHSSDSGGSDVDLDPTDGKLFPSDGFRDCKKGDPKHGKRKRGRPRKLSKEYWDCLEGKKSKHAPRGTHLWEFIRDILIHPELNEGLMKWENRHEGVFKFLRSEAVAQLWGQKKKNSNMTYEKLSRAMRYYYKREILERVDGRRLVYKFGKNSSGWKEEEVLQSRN
Procedure, shortened: as §1

CRX = CRX (Homo sapiens, UniProt O43186 1-299); details: protein: recombinant; tags: N-terminal GST; dsDNA, one strand shown
Procedure, shortened: as §1

ETV1 = ETV1 (Homo sapiens, UniProt P50549 1-477); details: protein: recombinant; tags: N-terminal GST; dsDNA, one strand shown
Procedure, shortened: as §1

SPIB, sequence (Q01892 whole entry): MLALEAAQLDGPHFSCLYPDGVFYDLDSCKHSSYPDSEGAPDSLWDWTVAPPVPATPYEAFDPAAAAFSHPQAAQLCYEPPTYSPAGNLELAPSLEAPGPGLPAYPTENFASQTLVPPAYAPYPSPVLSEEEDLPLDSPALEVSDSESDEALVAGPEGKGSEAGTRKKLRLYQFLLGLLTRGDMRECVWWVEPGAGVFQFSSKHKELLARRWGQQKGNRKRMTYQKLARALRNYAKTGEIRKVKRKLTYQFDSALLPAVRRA
CRX, sequence (O43186 whole entry): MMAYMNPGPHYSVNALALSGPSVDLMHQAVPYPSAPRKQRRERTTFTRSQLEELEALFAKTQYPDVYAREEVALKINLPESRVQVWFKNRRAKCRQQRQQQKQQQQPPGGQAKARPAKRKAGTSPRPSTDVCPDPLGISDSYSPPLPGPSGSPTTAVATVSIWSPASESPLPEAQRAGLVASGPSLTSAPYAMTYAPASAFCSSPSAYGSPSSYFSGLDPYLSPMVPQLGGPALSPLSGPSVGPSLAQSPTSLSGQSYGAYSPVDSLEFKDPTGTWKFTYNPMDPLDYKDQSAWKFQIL
ETV5, sequence (P41161 whole entry): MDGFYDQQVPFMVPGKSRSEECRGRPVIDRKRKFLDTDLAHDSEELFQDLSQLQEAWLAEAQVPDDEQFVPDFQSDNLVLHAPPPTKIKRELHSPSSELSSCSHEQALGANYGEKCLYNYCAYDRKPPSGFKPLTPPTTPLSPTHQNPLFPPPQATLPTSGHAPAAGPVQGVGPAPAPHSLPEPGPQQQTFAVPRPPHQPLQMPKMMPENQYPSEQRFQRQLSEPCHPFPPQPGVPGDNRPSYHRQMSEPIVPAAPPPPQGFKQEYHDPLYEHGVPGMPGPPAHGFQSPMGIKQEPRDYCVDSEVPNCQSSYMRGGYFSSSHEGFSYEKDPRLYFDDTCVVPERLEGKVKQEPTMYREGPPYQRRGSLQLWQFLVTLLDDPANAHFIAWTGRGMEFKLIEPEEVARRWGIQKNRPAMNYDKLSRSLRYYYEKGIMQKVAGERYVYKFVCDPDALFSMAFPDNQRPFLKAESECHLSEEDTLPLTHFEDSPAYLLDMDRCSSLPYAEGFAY
ETV1, sequence (P50549 whole entry): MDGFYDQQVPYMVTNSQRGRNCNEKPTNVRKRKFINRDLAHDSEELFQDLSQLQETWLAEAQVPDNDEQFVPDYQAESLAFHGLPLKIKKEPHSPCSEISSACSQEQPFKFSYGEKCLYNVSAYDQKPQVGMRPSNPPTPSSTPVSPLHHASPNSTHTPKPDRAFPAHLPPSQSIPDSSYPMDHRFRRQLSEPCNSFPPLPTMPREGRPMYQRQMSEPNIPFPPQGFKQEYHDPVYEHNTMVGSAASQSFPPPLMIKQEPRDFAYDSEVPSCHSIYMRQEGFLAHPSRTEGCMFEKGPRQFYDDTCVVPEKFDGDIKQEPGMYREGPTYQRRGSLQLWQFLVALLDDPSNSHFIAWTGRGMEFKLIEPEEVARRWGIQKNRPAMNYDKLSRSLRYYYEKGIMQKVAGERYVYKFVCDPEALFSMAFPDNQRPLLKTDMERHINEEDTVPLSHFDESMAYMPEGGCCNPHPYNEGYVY
ELF1, sequence (P32519 whole entry): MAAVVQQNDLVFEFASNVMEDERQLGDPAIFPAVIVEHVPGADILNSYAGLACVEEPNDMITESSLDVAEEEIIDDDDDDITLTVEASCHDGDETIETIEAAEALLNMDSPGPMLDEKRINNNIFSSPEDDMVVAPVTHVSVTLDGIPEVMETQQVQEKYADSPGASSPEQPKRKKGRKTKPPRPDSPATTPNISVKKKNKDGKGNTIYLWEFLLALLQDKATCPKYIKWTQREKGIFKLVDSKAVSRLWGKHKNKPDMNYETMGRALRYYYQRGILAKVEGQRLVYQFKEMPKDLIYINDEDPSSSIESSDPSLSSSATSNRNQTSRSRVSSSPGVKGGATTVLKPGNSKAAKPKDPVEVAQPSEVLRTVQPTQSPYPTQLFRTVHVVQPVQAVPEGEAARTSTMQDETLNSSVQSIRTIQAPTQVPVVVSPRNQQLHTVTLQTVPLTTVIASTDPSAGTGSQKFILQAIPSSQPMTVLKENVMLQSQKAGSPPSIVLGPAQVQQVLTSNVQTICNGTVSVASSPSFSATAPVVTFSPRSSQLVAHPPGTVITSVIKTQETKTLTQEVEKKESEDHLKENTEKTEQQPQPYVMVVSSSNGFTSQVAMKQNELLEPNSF
HSF1, sequence (Q00613 whole entry): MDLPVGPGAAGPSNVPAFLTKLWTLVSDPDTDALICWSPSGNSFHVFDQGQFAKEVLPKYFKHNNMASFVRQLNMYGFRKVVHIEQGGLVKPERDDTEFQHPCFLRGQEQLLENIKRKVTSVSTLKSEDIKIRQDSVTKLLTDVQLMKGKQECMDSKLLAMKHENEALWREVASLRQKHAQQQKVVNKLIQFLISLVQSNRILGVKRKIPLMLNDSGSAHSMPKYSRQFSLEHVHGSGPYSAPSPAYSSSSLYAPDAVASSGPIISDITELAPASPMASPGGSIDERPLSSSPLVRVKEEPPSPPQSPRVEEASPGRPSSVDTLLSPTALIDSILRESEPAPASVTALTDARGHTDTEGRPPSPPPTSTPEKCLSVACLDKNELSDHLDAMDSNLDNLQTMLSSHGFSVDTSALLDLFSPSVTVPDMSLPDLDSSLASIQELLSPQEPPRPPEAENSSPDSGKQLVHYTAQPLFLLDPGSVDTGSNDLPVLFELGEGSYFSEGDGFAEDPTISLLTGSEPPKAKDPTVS
ELF4, sequence (Q99607 whole entry): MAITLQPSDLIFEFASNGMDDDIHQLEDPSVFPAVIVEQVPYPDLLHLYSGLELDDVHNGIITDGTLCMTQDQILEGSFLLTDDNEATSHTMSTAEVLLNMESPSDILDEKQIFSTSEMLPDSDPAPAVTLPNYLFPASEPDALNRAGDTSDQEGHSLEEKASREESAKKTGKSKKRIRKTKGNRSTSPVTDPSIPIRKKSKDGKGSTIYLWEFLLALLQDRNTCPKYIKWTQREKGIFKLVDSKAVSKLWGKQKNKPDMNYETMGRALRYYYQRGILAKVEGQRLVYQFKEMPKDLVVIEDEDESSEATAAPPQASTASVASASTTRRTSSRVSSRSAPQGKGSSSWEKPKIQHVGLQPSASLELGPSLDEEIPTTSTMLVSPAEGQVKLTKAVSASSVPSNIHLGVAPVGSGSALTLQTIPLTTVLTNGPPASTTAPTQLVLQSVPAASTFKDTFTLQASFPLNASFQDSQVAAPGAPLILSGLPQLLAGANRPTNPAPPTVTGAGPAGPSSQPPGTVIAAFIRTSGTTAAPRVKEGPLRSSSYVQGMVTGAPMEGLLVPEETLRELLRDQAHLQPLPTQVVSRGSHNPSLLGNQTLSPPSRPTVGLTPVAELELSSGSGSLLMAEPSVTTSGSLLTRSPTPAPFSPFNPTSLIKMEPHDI

TAGCCC was tested, and the binding signal (FLI1) was 1.23 fold enrichment (6-mer frequency, TF over GST control), the binding signal (ELK1) was 1.18 fold enrichment (6-mer frequency, TF over GST control) and the binding signal (GABPA) was 1.12 fold enrichment (6-mer frequency, TF over GST control). The binding signal (ERG) was 1.12 fold enrichment (6-mer frequency, TF over GST control), the binding signal (ELF1) was 1.08 fold enrichment (6-mer frequency, TF over GST control) and the binding signal (EHF) was 1.21 fold enrichment (6-mer frequency, TF over GST control). The binding signal (SPI1) was 1.13 fold enrichment (6-mer frequency, TF over GST control), the binding signal (SPIB) was 1.16 fold enrichment (6-mer frequency, TF over GST control) and the binding signal (ELK3) was 1.24 fold enrichment (6-mer frequency, TF over GST control). The binding signal (FEV) was 1.21 fold enrichment (6-mer frequency, TF over GST control), the binding signal (ETV5) was 1.18 fold enrichment (6-mer frequency, TF over GST control) and the binding signal (HSF1) was 1.19 fold enrichment (6-mer frequency, TF over GST control). For the same sequence, the binding signal (SPIC) was 1.23 fold enrichment (6-mer frequency, TF over GST control), the binding signal (ELF4) was 1.28 fold enrichment (6-mer frequency, TF over GST control) and the binding signal (ELK4) was 1.15 fold enrichment (6-mer frequency, TF over GST control). The binding signal (ETV2) was 1.15 fold enrichment (6-mer frequency, TF over GST control), the binding signal (ELF3) was 1.08 fold enrichment (6-mer frequency, TF over GST control) and the binding signal (CRX) was 1.36 fold enrichment (6-mer frequency, TF over GST control). The binding signal (ETV1) was 1.12 fold enrichment (6-mer frequency, TF over GST control).
